From PubChem BioAssay (NCI)
Compounds without any hit were thinned out: in the full panel of roughly 79,000, 15% have a hit. A number with no mark means an inactive call. Activity calls are given as the source filed them. Rule as the data show it: active = growth inhibition above about 70%; inactive = the rest.

What was measured:
[1] = NCI Yeast Anticancer Drug Screen. Data for the mlh1 strain (AID 171);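 also: 0% = growth of vehicle-treated control cultures of the same strain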; details: S. cerevisiae mlh1 strain growth inhibition, hits give high values
Procedure, shortened: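 Measured: yeast growth. Reference: vehicle-treated controls. Organism: strain with a defined alteration affecting DNA damage repair or cell cycle control, treated with compound.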

[2] = NCI Yeast Anticancer Drug Screen. Data for the sgs1 strain (AID 173);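 also: 0% = growth of vehicle-only control cultures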; details: S. cerevisiae sgs1 mutant, hits give high values
Procedure, shortened: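 Each compound was added to cultures of the altered yeast strain. Growth was recorded, and inhibition was derived by comparison with vehicle controls.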

[3] = NCI Yeast Anticancer Drug Screen. Data for the mlh1 rad18 strain (AID 175); details: S. cerevisiae mlh1 rad18 strain growth inhibition, hits give high values
Procedure, shortened: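 Genetically defined yeast (DNA repair-deficient) exposed to compounds; growth inhibition determined relative to vehicle.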

[4] = NCI Yeast Anticancer Drug Screen. Data for the rad18 strain (AID 177); details: S. cerevisiae rad18 mutant growth inhibition, hits give high values
Procedure, shortened: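 Vehicle-treated cultures served as the baseline for scoring compound-induced growth inhibition in DNA-repair-mutant yeast.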

[5] = NCI Yeast Anticancer Drug Screen. Data for the rad52 strain (AID 147);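 also: 0% = growth of vehicle-treated control cultures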; details: S. cerevisiae rad52 mutant growth inhibition, hits give high values
Procedure, shortened: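 The repair-mutant yeast strain was incubated with compounds, then growth was read and inhibition derived relative to vehicle.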

[6] = NCI Yeast Anticancer Drug Screen. Data for the rad50EPP+ strain (AID 151);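 also: 0% = growth of vehicle-treated control cultures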; details: S. cerevisiae rad50 mutant strain, hits give high values
Procedure, shortened: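 Vehicle-normalised growth inhibition; rad50EPP+ yeast strain, altered in DNA damage repair, compound-treated.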

[7] = NCI Yeast Anticancer Drug Screen. Data for the rad50 strain (AID 155);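 also: 0% = growth of vehicle-only cultures of the same strain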; details: S. cerevisiae rad50 strain growth inhibition, hits give high values
Procedure, shortened: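 Growth of the mutant yeast was measured after compound exposure and referenced to vehicle-treated cultures.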

[8] = NCI Yeast Anticancer Drug Screen. Data for the mec2-1 strain (AID 157); details: S. cerevisiae mec2-1 strain, hits give high values
Procedure, shortened: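 Mutant yeast (mec2-1) grown with compound; growth inhibition relative to vehicle control reported.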

[9] = NCI Yeast Anticancer Drug Screen. Data for the rad14 strain (AID 159);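 also: 0% = growth of vehicle-treated control cultures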; details: S. cerevisiae rad14 strain growth inhibition, hits give high values
Procedure, shortened: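 Here, inhibition of yeast growth was measured after compound exposure, using a strain with a genetic defect in DNA damage repair and vehicle-treated cultures as the reference.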

[10] = NCI Yeast Anticancer Drug Screen. Data for the sgs1 mgt1 strain (AID 161);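 also: 0% = growth of cultures given vehicle only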; details: S. cerevisiae sgs1 mgt1 strain, hits give high values
Procedure, shortened: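 Yeast cells carrying a defined DNA-repair defect were exposed to test compounds. Growth inhibition was measured relative to vehicle-treated controls.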

[11] = NCI Yeast Anticancer Drug Screen. Data for the CLN2oe strain (AID 163);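 also: 0% = growth of vehicle-only control cultures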; details: S. cerevisiae CLN2oe strain, hits give high values
Procedure, shortened: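 Compounds are applied to yeast harbouring a defined cell-cycle control change; reduced growth compared with vehicle-treated controls gives the value.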

[12] = NCI Yeast Anticancer Drug Screen. Data for the cln2 rad14 strain (AID 165);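 also: 0% = growth equal to vehicle treated cultures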; details: S. cerevisiae cln2 rad14 strain, hits give high values
Procedure, shortened: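 Readout is yeast growth inhibition versus vehicle-treated controls, using a strain with cln2 and rad14 alterations exposed to compound.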

[13] = NCI Yeast Anticancer Drug Screen. Data for the bub3 strain (AID 167); details: S. cerevisiae bub3 mutant strain, hits give high values
Procedure, shortened: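 Whole-cell yeast assay. The mutant strain was incubated with compounds, and growth inhibition was determined by comparison with vehicle-treated cells.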

[14] = NCI Yeast Anticancer Drug Screen. Data for the wt2 strain (AID 169);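 also: 0% = growth of vehicle-treated yeast cultures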; details: S. cerevisiae wt2 strain growth inhibition, hits give high values
Procedure, shortened: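 Against vehicle-treated controls, the growth of yeast exposed to each compound was compared, and the inhibition was recorded.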

[15] = at 5.0 µM (retest, dose inferred, filed as 0.5)
[16] = at 50.0 µM (retest, dose inferred, filed as 5.0)

Question: For `O=C(/C=C/c1cccc2ccccc12)c1ccc(Cl)cc1`, which growth inhibition ([1]; at 33.0 µM) is on record?
Answer: Its growth inhibition is -46%.

Question: And the growth inhibition ([1]; at 100.0 µM)?
Answer: Its growth inhibition is -49%.

Question: What about the growth inhibition ([2]; at 1.2 µM) of the same molecule?
Answer: The growth inhibition was -21%.

Question: What about the growth inhibition ([2]; at 3.7 µM) of the same molecule?
Answer: Its growth inhibition is -22%.

Question: What about the growth inhibition ([2]; at 11.0 µM) of the same molecule?
Answer: The growth inhibition was -27%.

Question: What about the growth inhibition ([2]; at 33.0 µM) of the same molecule?
Answer: Its growth inhibition is -34%.

Question: And the growth inhibition ([2]; at 100.0 µM)?
Answer: The growth inhibition was -48%.

Question: And the growth inhibition [3, 15]?
Answer: Its growth inhibition is 35%.

Question: What about the growth inhibition [3, 16] of the same molecule?
Answer: Its growth inhibition is 99% (active).

Question: And the growth inhibition ([3]; at 50.0 µM)?
Answer: Its growth inhibition is 80.4% (active).

Question: And the growth inhibition ([4]; at 1.2 µM)?
Answer: Its growth inhibition is 3%.

Question: And the growth inhibition ([4]; at 3.7 µM)?
Answer: Its growth inhibition is 9%.

Question: What about the growth inhibition ([4]; at 11.0 µM) of the same molecule?
Answer: Its growth inhibition is 5%.

Question: And the growth inhibition ([4]; at 33.0 µM)?
Answer: The growth inhibition was 13%.

Question: And the growth inhibition ([4]; at 100.0 µM)?
Answer: The growth inhibition was 14%.

Question: For `O=C(NCCCCCN1CCC2(CCCCC2)CC1)C(C1CCCCC1)C1CCCCC1`, which growth inhibition ([5]; at 1.2 µM) is on record?
Answer: Its growth inhibition is 23%.

Question: And the growth inhibition ([5]; at 3.7 µM)?
Answer: Its growth inhibition is 5%.

Question: And the growth inhibition ([5]; at 11.0 µM)?
Answer: Its growth inhibition is 65%.

Question: And the growth inhibition ([5]; at 33.0 µM)?
Answer: Its growth inhibition is 100% (active).

Question: What about the growth inhibition ([5]; at 100.0 µM) of the same molecule?
Answer: The growth inhibition was 97% (active).

Question: And the growth inhibition ([6]; at 1.2 µM)?
Answer: The growth inhibition was -1%.

Question: What about the growth inhibition ([6]; at 3.7 µM) of the same molecule?
Answer: Its growth inhibition is 0%.

Question: And the growth inhibition ([6]; at 11.0 µM)?
Answer: Its growth inhibition is 3%.

Question: What about the growth inhibition ([6]; at 33.0 µM) of the same molecule?
Answer: The growth inhibition was 10%.

Question: What about the growth inhibition ([6]; at 100.0 µM) of the same molecule?
Answer: Its growth inhibition is 99% (active).

Question: And the growth inhibition ([7]; at 1.2 µM)?
Answer: Its growth inhibition is -1%.

Question: What about the growth inhibition ([7]; at 3.7 µM) of the same molecule?
Answer: Its growth inhibition is 11%.

Question: And the growth inhibition [7, 15]?
Answer: Its growth inhibition is -7%.

Question: What about the growth inhibition ([7]; at 11.0 µM) of the same molecule?
Answer: The growth inhibition was 46%.

Question: And the growth inhibition ([7]; at 33.0 µM)?
Answer: Its growth inhibition is 97% (active).

Question: What about the growth inhibition [7, 16] of the same molecule?
Answer: The growth inhibition was 99% (active).

Question: And the growth inhibition ([7]; at 50.0 µM)?
Answer: The growth inhibition was 99.5% (active).

Question: What about the growth inhibition ([7]; at 100.0 µM) of the same molecule?
Answer: The growth inhibition was 99% (active).

Question: And the growth inhibition ([8]; at 1.2 µM)?
Answer: Its growth inhibition is 22%.

Question: What about the growth inhibition ([8]; at 3.7 µM) of the same molecule?
Answer: Its growth inhibition is -5%.

Question: And the growth inhibition [8, 15]?
Answer: The growth inhibition was -22%.

Question: What about the growth inhibition ([8]; at 11.0 µM) of the same molecule?
Answer: The growth inhibition was 42%.

Question: And the growth inhibition ([8]; at 33.0 µM)?
Answer: The growth inhibition was 100% (active).

Question: And the growth inhibition [8, 16]?
Answer: The growth inhibition was 98% (active).

Question: And the growth inhibition ([8]; at 50.0 µM)?
Answer: Its growth inhibition is 99.3% (active).

Question: What about the growth inhibition ([8]; at 100.0 µM) of the same molecule?
Answer: The growth inhibition was 98% (active).

Question: What about the growth inhibition ([9]; at 1.2 µM) of the same molecule?
Answer: Its growth inhibition is 11%.

Question: And the growth inhibition ([9]; at 3.7 µM)?
Answer: Its growth inhibition is 49%.

Question: What about the growth inhibition ([9]; at 11.0 µM) of the same molecule?
Answer: The growth inhibition was 98% (active).

Question: What about the growth inhibition ([9]; at 33.0 µM) of the same molecule?
Answer: The growth inhibition was 99% (active).

Question: And the growth inhibition ([9]; at 100.0 µM)?
Answer: The growth inhibition was 99% (active).

Question: What about the growth inhibition [10, 15] of the same molecule?
Answer: Its growth inhibition is -15%.

Question: And the growth inhibition [10, 16]?
Answer: The growth inhibition was 99% (active).

Question: And the growth inhibition ([10]; at 50.0 µM)?
Answer: The growth inhibition was 99.6% (active).

Question: And the growth inhibition ([11]; at 1.2 µM)?
Answer: The growth inhibition was -4%.

Question: What about the growth inhibition ([11]; at 3.7 µM) of the same molecule?
Answer: Its growth inhibition is 4%.

Question: And the growth inhibition ([11]; at 11.0 µM)?
Answer: The growth inhibition was 78% (active).

Question: What about the growth inhibition ([11]; at 33.0 µM) of the same molecule?
Answer: The growth inhibition was 99% (active).

Question: And the growth inhibition ([11]; at 100.0 µM)?
Answer: Its growth inhibition is 99% (active).

Question: And the growth inhibition [12, 15]?
Answer: The growth inhibition was 70% (active).

Question: And the growth inhibition [12, 16]?
Answer: The growth inhibition was 99% (active).

Question: What about the growth inhibition ([12]; at 50.0 µM) of the same molecule?
Answer: The growth inhibition was 98.8% (active).

Question: And the growth inhibition ([13]; at 1.2 µM)?
Answer: The growth inhibition was -2%.

Question: And the growth inhibition ([13]; at 3.7 µM)?
Answer: The growth inhibition was 2%.

Question: And the growth inhibition [13, 15]?
Answer: The growth inhibition was -17%.

Question: And the growth inhibition ([13]; at 11.0 µM)?
Answer: Its growth inhibition is 80% (active).

Question: And the growth inhibition ([13]; at 33.0 µM)?
Answer: The growth inhibition was 99% (active).

Question: And the growth inhibition [13, 16]?
Answer: Its growth inhibition is 100% (active).

Question: What about the growth inhibition ([13]; at 50.0 µM) of the same molecule?
Answer: The growth inhibition was 99.2% (active).

Question: And the growth inhibition ([13]; at 100.0 µM)?
Answer: Its growth inhibition is 99% (active).

Question: What about the growth inhibition ([14]; at 1.2 µM) of the same molecule?
Answer: The growth inhibition was -1%.

Question: What about the growth inhibition ([14]; at 3.7 µM) of the same molecule?
Answer: The growth inhibition was 3%.

Question: And the growth inhibition ([14]; at 11.0 µM)?
Answer: The growth inhibition was 45%.

Question: What about the growth inhibition ([14]; at 33.0 µM) of the same molecule?
Answer: The growth inhibition was 99% (active).

Question: What about the growth inhibition ([14]; at 100.0 µM) of the same molecule?
Answer: The growth inhibition was 99% (active).

Question: What about the growth inhibition ([1]; at 1.2 µM) of the same molecule?
Answer: Its growth inhibition is 0%.

Question: And the growth inhibition ([1]; at 3.7 µM)?
Answer: The growth inhibition was 7%.

Question: What about the growth inhibition ([1]; at 11.0 µM) of the same molecule?
Answer: Its growth inhibition is 76% (active).

Question: What about the growth inhibition ([1]; at 33.0 µM) of the same molecule?
Answer: The growth inhibition was 99% (active).

Question: And the growth inhibition ([1]; at 100.0 µM)?
Answer: Its growth inhibition is 94% (active).

Question: What about the growth inhibition ([2]; at 1.2 µM) of the same molecule?
Answer: Its growth inhibition is 2%.

Question: And the growth inhibition ([2]; at 3.7 µM)?
Answer: Its growth inhibition is 24%.

Question: And the growth inhibition ([2]; at 11.0 µM)?
Answer: Its growth inhibition is 86% (active).

Question: And the growth inhibition ([2]; at 33.0 µM)?
Answer: The growth inhibition was 99% (active).

Question: And the growth inhibition ([2]; at 100.0 µM)?
Answer: Its growth inhibition is 98% (active).

Question: What about the growth inhibition [3, 15] of the same molecule?
Answer: Its growth inhibition is -3%.

Question: And the growth inhibition [3, 16]?
Answer: The growth inhibition was 99% (active).

Question: What about the growth inhibition ([3]; at 50.0 µM) of the same molecule?
Answer: The growth inhibition was 99.5% (active).
